PubChem BioAssay (NCATS)
Results filed as inconclusive are left out. Active and inactive are the calls of the source. Calls come from the whole dose curve; tested in HEK293 reporter line.

Experiment: qHTS for Inhibitors of the Functional Ribonucleoprotein Complex (vRNP) of Lassa (LASV) Arenavirus: Viability assay - alamar blue signal for LASV Primary Screen (AID 1347083)
Settings: cell viability, alamar blue fluorescence (LASV minigenome counter-screen); series mostly up to 57.5 µM
Note: nearly all actives have a fitted effect of over 80% in size.
Potency is the fitted concentration of half-maximal effect.

Which Potency does the source give for O=C1NC(=O)c2cc(Nc3ccccc3)c(Nc3ccccc3)cc21 here?
The Potency was “inactive”.

For Cc1c(NC(=O)OC[C@@H]2COCCN2)cn2ncnc(Nc3ccc4c(cnn4Cc4cccc(F)c4)c3)c12, which Potency is on record?
Its Potency is 1.22 µM (active).

With Cc1ccn(-c2ccc(-c3ncco3)cc2)c(=O)c1-c1ccc2nc(N)ncc2c1 as the compound, how does the Potency read?
Its Potency is 3.43 µM (active).

With CC(C)CNc1ccnc(NCc2csc(-c3ccccc3)n2)n1 as the compound, how does the Potency read?
The Potency was 13.7 µM (active).

Which Potency does the source give for Nc1nc(N)c2nc(-c3cccc(O)c3)c(-c3cccc(O)c3)nc2n1 here?
Its Potency is 8.63 µM (active).

For NC(=O)N1CCC(CC(=O)N2CCC([C@H]3c4ncc(Br)cc4CCc4cc(Cl)cc(Br)c43)CC2)CC1, which Potency is on record?
The Potency was “inactive”.

With COc1cc2ncnc(Nc3cccc(Br)c3)c2cc1OC as the compound, how does the Potency read?
Its Potency is 0.344 µM (active).

For Cc1c(Cn2c(C)nc3c(C(=O)O)cc(N4CCOCC4)cc32)cccc1C(F)(F)F, which Potency is on record?
The Potency was 1.09 µM (active).

For CNC(=O)c1ccc(Nc2cc(Nc3ccccc3S(=O)(=O)C(C)C)c3cc[nH]c3n2)nc1, which Potency is on record?
Its Potency is 8.63 µM (active).

With C#Cc1cccc(Nc2ncnc3cc(OCCOC)c(OCCO)cc23)c1 as the compound, how does the Potency read?
Its Potency is 10.9 µM (active).

For CN(C)N=Nc1nc[nH]c1C(N)=O, which Potency is on record?
Its Potency is 17.2 µM (active).

With CN(C)CCOc1ccc(C(=C(CCCl)c2ccccc2)c2ccccc2)cc1 as the compound, how does the Potency read?
Its Potency is 12.2 µM (active).

For CNC1CCC(N(Cc2cccc(-c3ccncc3)c2)C(=O)c2sc3ccccc3c2Cl)CC1 (stereo not given), which Potency is on record?
The Potency was 30.6 µM (active).

For Cc1cc(C(=O)N2CCN(c3cccc(Cl)c3)CC2)n(-c2ccccc2)n1, which Potency is on record?
The Potency was 0.611 µM (active).

With CC1=C(CC(=O)O)c2cc(F)ccc2C1=Cc1ccc(S(C)=O)cc1 (stereo not given) as the compound, how does the Potency read?
The Potency was 38.5 µM (active).

For C[C@@H]1COC(Nc2ccc3ncnc(Nc4ccc(OCc5nccs5)c(Cl)c4)c3c2)=N1, which Potency is on record?
The Potency was 1.53 µM (active).

With C[C@@H](NC(=O)c1ncnc(N)c1Cl)c1ncc(C(=O)Nc2cc(C(F)(F)F)c(Cl)cn2)s1 as the compound, how does the Potency read?
Its Potency is 24.3 µM (active).

Which Potency does the source give for Cn1cc(C2=C(c3c4n(c5ccccc35)CCC(CN)C4)C(=O)NC2=O)c2ccccc21 (stereo not given) here?
The Potency was 17.2 µM (active).

With O=C(Nc1cccc(Br)c1)c1cccc(S(=O)(=O)N2CCCCCC2)c1 as the compound, how does the Potency read?
Its Potency is 24.3 µM (active).

With Cc1cnc(Nc2ccc(CN3CCOCC3)cc2)nc1Nc1cccc(S(=O)(=O)NC(C)(C)C)c1 as the compound, how does the Potency read?
Its Potency is 4.32 µM (active).

With c1cc(N[C@@H]2CCNC2)nc(-c2cnc3ccc(-c4cn[nH]c4)cn23)c1 as the compound, how does the Potency read?
The Potency was 10.9 µM (active).

Which Potency does the source give for Cc1ccc(NC(=O)c2cccc(N(C)C)c2)cc1NC(=O)c1ccc(O)cc1 here?
Its Potency is 12.2 µM (active).

With c1ccc2c(Cc3c[nH]c4ccccc34)c[nH]c2c1 as the compound, how does the Potency read?
Its Potency is 4.32 µM (active).

Which Potency does the source give for COc1ccc(S(=O)(=O)Nc2cccnc2Nc2ccc(O)cc2)cc1 here?
The Potency was 0.273 µM (active).

With CCCCCCN(CCCCCC)C(=O)Cc1c(-c2ccc(F)cc2)[nH]c2ccccc12 as the compound, how does the Potency read?
Its Potency is “inactive”.

For CCOC(=O)C1=C(C)NC(=S)NC1c1cccc(O)c1 (stereo not given), which Potency is on record?
The Potency was 0.344 µM (active).

For CS(=O)(=O)N1CCc2c(-c3cnc(N)nc3)nc(N3CCOCC3)nc21, which Potency is on record?
The Potency was 0.273 µM (active).

With COc1ccc(C=Cc2cc(OC)c(OC)c(OC)c2)cc1NC(=O)[C@H](N)CO as the compound, how does the Potency read?
Its Potency is 0.0022 µM (active).

With COCCOc1ccc2c(c1)ncn2-c1ccc2cccc(N3CCC(N)CC3)c2n1 as the compound, how does the Potency read?
The Potency was 24.3 µM (active).

Which Potency does the source give for NC(=O)Nc1cc(-c2ccc(CN3CCOCC3)cc2)sc1C(N)=O here?
Its Potency is 7.69 µM (active).

Which Potency does the source give for C[C@@H]1C[C@@H]2O[C@H]2/C=C\C=C\C(=O)Cc2c(Cl)c(O)cc(O)c2C(=O)O1 here?
Its Potency is 6.31 µM (active).

For C[C@]12CC[C@@H]3c4ccc(O)cc4CC[C@H]3[C@H]1CC[C@H]2O, which Potency is on record?
Its Potency is 9.68 µM (active).

Experiment: qHTS for Inhibitors of the Functional Ribonucleoprotein Complex (vRNP) of Lymphocytic Choriomeningitis Arenaviruses (LCMV): Viability assay - alamar blue signal for LCMV Primary Screen (AID 1347085)
Settings: alamar blue viability counter-screen, LCMV vRNP screen cells; series mostly up to 57.5 µM

With C=C1C(=O)OC2CC3(C)OC3CCC(C)=CC(OC(C)=O)C12 (stereo not given) as the compound, how does the Potency read?
Its Potency is “inactive”.

Which Potency does the source give for CC=CC[C@@H](C)C(=O)[C@H]1C(=O)N[C@@H](C(C)C)C(=O)N(C)CC(=O)N(C)[C@@H](CC(C)C)C(=O)N[C@@H](C(C)C)C(=O)N(C)[C@@H](CC(C)C)C(=O)N[C@@H](C)C(=O)N[C@H](C)C(=O)N(C)[C@@H](CC(C)C)C(=O)N(C)[C@@H](CC(C)C)C(=O)N(C)[C@@H](C(C)C)C(=O)N1C here?
Its Potency is “inactive”.

Which Potency does the source give for CCC1(O)C(=O)OCc2c1cc1n(c2=O)Cc2cc3cc(O)ccc3nc2-1 (stereo not given) here?
Its Potency is 0.1 µM (active).

With CC(=O)O[C@@H]1[C@@H](O)C2OC3C=C(C)C(=O)[C@@H](O)[C@]3(CO)C1(C)C21CO1 (stereo not given in full) as the compound, how does the Potency read?
The Potency was 0.316 µM (active).

Which Potency does the source give for COC1CCC(OC2CC(C3(C)CCC4(CC(O)C(C)C(C(C)/C=C(\C)C(=O)C(C)CC(C)C(=O)O)O4)O3)OC3(OC(C4OC(O)(CO)C(C)CC4C)CC3C)C2C)OC1C (stereo not given) here?
Its Potency is “inactive”.

Which Potency does the source give for CC(C)=CCCC(C)=CCCC(C)=CCCC(C)=CCCC(C)=CCCC(C)=CCCC(C)=CCCC(C)=CCCC(C)=CCO here?
Its Potency is 21.7 µM (active).

Which Potency does the source give for C[C@@H]1CC=CC=CC=CC=C[C@@H](O[C@@H]2O[C@H](C)[C@@H](O)[C@H](N)[C@H]2O)C[C@@H]2O[C@](O)(C[C@@H](O)C[C@@H]3O[C@@H]3C=CC(=O)O1)C[C@H](O)[C@@H]2C(=O)O here?
The Potency was “inactive”.

With CCOC(=O)N[C@@H]1CC[C@@H]2[C@@H](C1)C[C@H]1C(=O)O[C@H](C)[C@H]1[C@@H]2C=Cc1ccc(-c2cccc(F)c2)cn1 as the compound, how does the Potency read?
Its Potency is 5.44 µM (active).
